Records with an inconclusive call do not appear. Calls of active or inactive are those of the source. Unless noted, calls follow the shape of the dose curve; as a rule, active = well fitted curve in the direction sought with a large enough effect in the repeat runs; inconclusive = weak or mixed curves; inactive = no such curve, though single readings can be large; an effect the other way counts as inactive or inconclusive.
Legend:
[1] = qHTS assay to identify small molecule antagonists of the androgen receptor (AR) signaling pathway using the MDA cell line in the presence of 0.5 nM R1881 - cell viability counter screen (AID 1259242); also: nearly all actives have a fitted effect of over 45% in size; also: potency is read from the fitted curve at half-maximal effect
Outline: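 R1881 at 0.5 nM final stimulated MDA-kb2 cells during 16 hr compound treatment at 37C. Cytotoxicity read: CellTiter-Fluor fluorescence after 30 min.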

[2] = qHTS assay to identify small molecule phospholipidosis (PLD) inducers (AID 1259344; active = well fitted curve in the direction sought with a large enough effect; an effect the other way counts as inactive or inconclusive)
Outline: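 Fluorescent phospholipid staining (LipidTOX Red) measured by automated microscopy in fixed HepG2 cells after 24 h treatment; nuclei counterstained with Hoechst 33342; amiodarone as reference inducer.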

[3] = qHTS assay to identify small molecule HDAC inhibitors (AID 1259364); also: potency is read from the fitted curve at half-maximal effect;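 also: wild-type HCT-116 cells with endogenous class I/II HDAC activity; nearly all actives have a fitted effect of over 45% in size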; as to activity change, negative = inhibition: top concentration of the series differs between compounds
Outline: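 Relative class I and II HDAC activity is taken from the luminogenic signal in HCT-116 cells, with compound exposure 2 hr and reagent development 30 min at room temperature.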

[4] = qHTS assay to identify small molecule HDAC inhibitors - cell viability counter screen (AID 1259365); also: nearly all actives have a fitted effect of over 50% in size; also: potency is read from the fitted curve at half-maximal effect; as to activity change, negative = cytotoxicity: series mostly up to about 92 µM
Outline: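 To flag cytotoxic hits, 1,500 wild-type HCT-116 cells per well, plated the day before, receive test compounds for 2hr at 37 C before CellTiter-Glo reagent and a luminescence read.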

[5] = qHTS assay to identify small molecule agonists of the sonic hedgehog signaling (Shh) pathway (AID 1259368; calls by dose curve;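 also: NIH/3T3-derived 3T3Gli1-Luc cells carrying a stable Gli1-driven firefly luciferase reporter; series mostly up to about 92 µM; nearly all actives have a fitted effect of over 15% in size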)
Outline: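 Mouse fibroblast (NIH/3T3) reporter cells with stably integrated Gli1-Luc were treated 24 hr with compound; firefly luciferase luminescence served as the read-out.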

[6] = qHTS assay to identify small molecule antagonists of the estrogen receptor alpha (ER-alpha) signaling pathway using the BG1 cell line in the presence of 0.1 nM 17-beta-estradiol - cell viability counter screen (AID 1259241); also: nearly all actives have a fitted effect of over 40% in size; also: potency is read from the fitted curve at half-maximal effect
Outline: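 CellTiter-Fluor read (30 min, 37C) on ER-alpha/ERE-luc VM7Luc4E2 cells; 22 hr compound treatment; agonist 0.1 nM E2 final; same-well multiplex.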

[7] = qHTS assay to identify small molecule antagonists of the sonic hedgehog signaling (Shh) pathway - cell viability counter screen (AID 1259367); also: nearly all actives have a fitted effect of over 55% in size; also: potency is read from the fitted curve at half-maximal effect
Outline: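 Using CellTiter-Fluor, viability of Gli1-Luc reporter 3T3 cells is read by fluorescence in the wells used for the Shh luciferase assay. Treatment lasts 23 hr with conditioned medium, then reagent 1 hr at 37C.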

[8] = molecular target: Estrogen receptor (Homo sapiens) (UniProt P03372); experiment: qHTS assay to identify small molecule antagonists of the estrogen receptor alpha (ER-alpha) signaling pathway using the BG1 cell line in the presence of 0.1 nM 17-beta-estradiol (AID 1259244); also: nearly all actives have a fitted effect of over 50% in size; also: potency is read from the fitted curve at half-maximal effect
Outline: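 VM7Luc4E2; 4xERE-luciferase; 0.1 nM E2 final; 22 h co-incubation, 37C; ONE-Glo luminescence after 30 min at room temperature.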

[9] = qHTS assay to identify small molecule agonists of the sonic hedgehog signaling (Shh) pathway - cell viability counter screen (AID 1259366); also: nearly all actives have a fitted effect of over 50% in size; also: potency is read from the fitted curve at half-maximal effect
Outline: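 Fluorescence from CellTiter-Fluor reports live cells in this counter screen. NIH/3T3-derived Gli1-Luc reporter cells receive test compounds for 24hr at 37C; reagent goes in at 23hr.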

[10] = molecular target: Androgen receptor (Homo sapiens) (UniProt P10275); experiment: qHTS assay to identify small molecule antagonists of the androgen receptor (AR) signaling pathway using the MDA cell line in the presence of 0.5 nM R1881 (AID 1259243); also: nearly all actives have a fitted effect of over 50% in size; also: potency is read from the fitted curve at half-maximal effect
Outline: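 We exposed MDA-kb2 cells to compounds under 0.5 nM R1881 stimulation for 16 hr at 37C and quantified MMTV-driven luciferase by luminescence.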
% is scaled to controls: 0 for no effect and ±100 for the full control effect.

Chain of Estrogen receptor (Homo sapiens) (P03372 whole entry, looked up): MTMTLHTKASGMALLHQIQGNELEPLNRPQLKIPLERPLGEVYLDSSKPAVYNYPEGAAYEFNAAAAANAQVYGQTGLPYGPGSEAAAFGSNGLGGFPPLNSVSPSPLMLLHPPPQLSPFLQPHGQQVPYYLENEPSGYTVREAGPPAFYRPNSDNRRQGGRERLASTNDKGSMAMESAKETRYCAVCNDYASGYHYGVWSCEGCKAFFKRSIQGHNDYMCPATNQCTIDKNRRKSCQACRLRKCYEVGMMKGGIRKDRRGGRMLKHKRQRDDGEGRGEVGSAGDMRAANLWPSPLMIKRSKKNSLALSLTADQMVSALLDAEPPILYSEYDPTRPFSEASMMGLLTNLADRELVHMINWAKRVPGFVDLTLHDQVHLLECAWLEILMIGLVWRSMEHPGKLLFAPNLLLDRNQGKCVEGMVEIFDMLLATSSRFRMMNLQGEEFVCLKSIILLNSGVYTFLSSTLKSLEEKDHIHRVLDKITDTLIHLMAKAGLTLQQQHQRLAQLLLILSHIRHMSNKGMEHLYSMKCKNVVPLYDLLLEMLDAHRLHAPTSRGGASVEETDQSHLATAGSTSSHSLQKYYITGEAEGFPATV
Chain of Androgen receptor (Homo sapiens) (P10275 whole entry, looked up): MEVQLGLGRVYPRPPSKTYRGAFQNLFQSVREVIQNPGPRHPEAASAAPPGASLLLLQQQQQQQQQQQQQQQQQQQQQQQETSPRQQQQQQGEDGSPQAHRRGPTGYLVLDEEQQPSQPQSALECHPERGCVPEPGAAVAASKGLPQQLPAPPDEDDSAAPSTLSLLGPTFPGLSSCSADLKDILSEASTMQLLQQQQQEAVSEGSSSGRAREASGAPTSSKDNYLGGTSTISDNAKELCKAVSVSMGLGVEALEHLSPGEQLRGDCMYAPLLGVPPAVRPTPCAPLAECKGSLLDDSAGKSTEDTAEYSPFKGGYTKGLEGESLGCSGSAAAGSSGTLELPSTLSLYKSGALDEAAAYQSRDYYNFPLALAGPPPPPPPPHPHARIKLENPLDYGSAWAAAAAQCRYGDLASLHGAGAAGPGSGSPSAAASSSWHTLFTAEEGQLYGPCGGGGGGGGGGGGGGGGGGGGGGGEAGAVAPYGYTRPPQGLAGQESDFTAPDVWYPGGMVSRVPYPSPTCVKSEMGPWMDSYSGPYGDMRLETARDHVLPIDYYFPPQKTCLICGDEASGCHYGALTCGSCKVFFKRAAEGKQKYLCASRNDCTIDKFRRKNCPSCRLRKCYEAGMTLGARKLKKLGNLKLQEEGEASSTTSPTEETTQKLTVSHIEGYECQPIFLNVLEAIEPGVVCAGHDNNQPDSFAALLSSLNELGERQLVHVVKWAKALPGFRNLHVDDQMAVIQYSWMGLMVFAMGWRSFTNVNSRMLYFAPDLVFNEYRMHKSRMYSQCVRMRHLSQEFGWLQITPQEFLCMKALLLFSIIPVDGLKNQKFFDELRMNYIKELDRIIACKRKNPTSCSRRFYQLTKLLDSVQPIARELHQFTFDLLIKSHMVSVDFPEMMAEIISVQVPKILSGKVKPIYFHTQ

CO[C@@]12[C@H](COC(N)=O)C3=C(C(=O)C(C)=C(N)C3=O)N1C[C@@H]1N[C@@H]12
inactive: Potency [1] | outcome [2] | Potency [3] | Potency [4] | Potency [5]

O=C(N[C@@H](c1ccccc1)[C@@H]1CCCCN1)c1cccc(C(F)(F)F)c1Cl
active: Potency [7] 54.5 µM
inactive: Potency [6] | Potency [3] | Potency [4]

Cc1cc(C(=C2C=CC(=Nc3ccc(S(=O)(=O)O)cc3S(=O)(=O)O)C=C2)c2ccc(Nc3ccc(S(=O)(=O)O)cc3)cc2)ccc1N
inactive: Potency [1] | Potency [8] | Potency [3] | Potency [4] | Potency [9] | Potency [7] | Potency [5]

O=C(C(=O)c1ccccc1)c1ccccc1
inactive: Potency [6] | Potency [1] | Potency [3] | Potency [9] | Potency [7] | Potency [5]

O=C(c1ccc(O)cc1)c1ccc(Cl)cc1
inactive: Potency [6] | Potency [1] | Potency [4] | Potency [7] | Potency [5]

Cc1cc2nc3ccc(=[N+](C)C)cc-3sc2cc1N
active: Potency [1] 2.66 µM | Potency [10] 1.5 µM | Potency [8] 26.6 µM | Potency [3] 10.6 µM | Potency [9] 9.44 µM
inactive: PLD induction [2] -3.22% [at 0.306 µM] | Potency [7] | Potency [5]

O=S(=O)(c1ccccc1)c1ccc(Cl)cc1
inactive: Potency [6] | Potency [1] | Potency [3] | Potency [9] | Potency [7] | Potency [5]

C(=C\c1ccccc1)/CN1CCN(C(c2ccccc2)c2ccccc2)CC1
inactive: Potency [6] | Potency [1] | Potency [3] | Potency [9] | Potency [7] | Potency [5]

CO[C@H]1C=CO[C@@]2(C)Oc3c(C)c(O)c4c(O)c(c5c(c4c3C2=O)=NC2(CCN(CC(C)C)CC2)N=5)NC(=O)/C(C)=C\C=C/[C@H](C)[C@H](O)[C@@H](C)[C@@H](O)[C@@H](C)[C@H](OC(C)=O)[C@@H]1C
inactive: outcome [2] | Potency [3] | Potency [4] | Potency [5]
active: Potency [6] 47.5 µM | Potency [10] 67.1 µM | Potency [8] 59.8 µM | Potency [7] 23.8 µM

CCOC(=O)CC(=O)C(=O)OCC
inactive: Potency [6] | Potency [3] | Potency [4] | Potency [9] | Potency [7] | Potency [5]

Cc1nccn1-c1ccc(Sc2cccc(C3(C(N)=O)CCOCC3)c2)cc1
inactive: Potency [9] | Potency [7] | Potency [5]
active: Potency [8] 3.06 µM

OC(CCCN1CCCCC1)(c1ccccc1)c1ccccc1
inactive: Potency [1] | Potency [10] | Potency [8] | Potency [3] | Potency [4] | Potency [7] | Potency [5]

CC[C@H](NC(=O)c1cc(F)ccc1NS(=O)(=O)c1cccc2cccnc12)c1ccccc1
inactive: Potency [6] | Potency [1] | Potency [3] | Potency [7] | Potency [5]

Cc1cc(S(=O)(=O)O)ccc1N=Nc1c(O)ccc2ccccc12
active: Potency [6] 34.4 µM | Potency [1] 48.6 µM | Potency [3] 0.686 µM | Potency [9] 27.3 µM | Potency [7] 27.3 µM

CCNC(=O)N1CCN(CCCC(c2ccc(F)cc2)c2ccc(F)cc2)CC1
inactive: outcome [2] | Potency [3] | Potency [4] | Potency [7] | Potency [5]
active: Potency [6] 26.6 µM | Potency [8] 18.8 µM

COc1cc2c(N3CCN(C(=O)Nc4ccc(OC(C)C)cc4)CC3)ncnc2cc1OCCCN1CCCCC1
inactive: Potency [6] | Potency [8] | Potency [3] | Potency [4]

Fc1ccccc1[C@@H](F)COC1CCC(Nc2ncnc3[nH]ncc23)CC1 (some centres undefined)
active: Potency [10] 15.4 µM
inactive: Potency [3] | Potency [4] | Potency [9] | Potency [5]

CCC(=O)Oc1ccc(/C(CC)=C(\CC)c2ccc(OC(=O)CC)cc2)cc1
inactive: Potency [6] | Potency [1] | Potency [3] | Potency [9] | Potency [5]

CCCCCCCC/C=C\CCCCCCCC(=O)OC
inactive: Potency [6] | Potency [1] | Potency [3] | Potency [4] | Potency [9] | Potency [7] | Potency [5]

O=C(CS)OCCOC(=O)CS
inactive: Potency [6] | Potency [1] | Potency [4] | Potency [9] | Potency [7] | Potency [5]
active: Potency [3] 8.63 µM

O=C(CCCN1CCN(c2ccc(F)cc2)CC1)NC1c2ccccc2CSc2ccccc21 (centres undefined)
inactive: Potency [6] | outcome [2] | Potency [3] | Potency [4] | Potency [5]

NC(=O)N(O)[C@@H]1C=C[C@H](Oc2cccc(Oc3ccc(F)cc3)c2)C1
inactive: Potency [1] | Potency [3] | Potency [4] | Potency [9] | Potency [7] | Potency [5]

CCC(C)=O
inactive: Potency [6] | Potency [1] | Potency [3] | Potency [4] | Potency [7] | Potency [5]

NC(=O)Nc1ccc(Cl)c(Cl)c1
inactive: Potency [6] | Potency [1] | Potency [3] | Potency [4] | Potency [9] | Potency [7] | Potency [5]

Cc1occc1C(=O)Nc1ccc(C(=O)N2CCC(F)(F)/C(=C\C(=O)N3CCC(N4CCCCC4)CC3)c3ccccc32)cc1
inactive: Potency [1] | Potency [3] | Potency [5]

CCOC(=O)N1CCC(n2c(=O)[nH]c3cc(Cl)ccc32)CC1
inactive: Potency [6] | Potency [3] | Potency [4] | Potency [9] | Potency [7] | Potency [5]
active: Potency [10] 21.1 µM | Potency [8] 23.7 µM

[O]=[Bi]
inactive: activity change, negative = cytotoxicity [6] -2.05% [at 8.39 µM] | viability change, negative = cytotoxic [1] 1.95% [at 8.39 µM] | activity change, negative = inhibition [3] 9.82% [at 8.39 µM] | viability change, negative = cytotoxic [9] 11.3% [at 8.39 µM] | viability change, negative = cytotoxic [7] -5.4% [at 8.39 µM] | activity change [5] -0.104% [at 8.39 µM, hits give high values]

CN(C)C(=O)Nc1ccc(Oc2ccc(Cl)cc2)cc1
inactive: Potency [6] | Potency [1] | Potency [3] | Potency [4] | Potency [7] | Potency [5]

CNCCCC1c2ccccc2C=Cc2ccccc21
inactive: Potency [6] | Potency [8] | Potency [3] | Potency [4]

C=CCNc1nc(NCC=C)nc(N2CCN(C(c3ccc(F)cc3)c3ccc(F)cc3)CC2)n1
inactive: Potency [6] | Potency [3] | Potency [4] | Potency [9] | Potency [7] | Potency [5]
active: Potency [10] 10.6 µM | Potency [8] 11.9 µM

COc1ccccc1N=Nc1c(S(=O)(=O)O)cc2cc(S(=O)(=O)O)cc(NC(C)=O)c2c1O
inactive: Potency [3] | Potency [5]
active: Potency [6] 22.9 µM | Potency [1] 25.7 µM | Potency [4] 25.7 µM | Potency [9] 25.7 µM | Potency [7] 25.7 µM

CCCCC/C(=C\c1ccccc1)CO
inactive: Potency [6] | Potency [1] | Potency [3] | Potency [4] | Potency [9] | Potency [7] | Potency [5]

O=C(N/N=C/c1ccc([N+](=O)[O-])o1)c1ccc(O)cc1
inactive: outcome [2] | Potency [3] | Potency [4] | Potency [5]
active: Potency [6] 26.6 µM | Potency [10] 3.76 µM | Potency [8] 26.6 µM | Potency [9] 29.8 µM | Potency [7] 18.8 µM

Reference: PubChem BioAssay (Tox21)
